# Assay results: PubChem BioAssay (Tox21)
# Records with an inconclusive call do not appear. A call without a number means that no potency is given here. Active and inactive are the calls of the source. Calls follow the shape of the dose curve; as a rule, active = well fitted cell-killing curve with a large enough effect in the repeat runs; inconclusive = weak or mixed curves, or effect the other way; inactive = no such curve, though single readings can be large or run the other way.
# Assay: qHTS assay to identify small molecule antagonists of the sonic hedgehog signaling (Shh) pathway - cell viability counter screen (AID 1259367); also: nearly all actives have a fitted effect of over 55% in size
# Details: NIH/3T3 Gli1-Luc viability, CellTiter-Fluor, 24 h; series mostly up to 92.4 µM
# From the text: National Center for Advancing Translational Sciences [NCATS]
# NIH Chemical Genomics Center [NCGC]
# U.S. Environmental Protection Agency [EPA]
# National Institutes of Environmental Health Sciences [NIEHS]
# National Toxicology Program [NTP]
# U.S. Food and Drug Administration [FDA]
# The sonic hedgehog (Shh) pathway is essential for normal embryonic development. Dysregulation of the Shh pathway can cause severe developmental defects in organs. Therefore chemicals that interfere with the pathway are potential developmental toxicants. A cell line designated 3T3Gli1-Luc (DMB/OARSA/CFSAN/FDA, Laurel, MD), a NIH/3T3 derived clone containing stably integrated Gli1-Luc reporter is used to detect chemical interference of the Shh pathway, by changes in the expression of the firefly Luc gene under the control of the Gli1 transcriptional response element. This cell line was used to screen Tox21 libraries for identifying and prioritizing the potential developmental toxicants that interfere Shh pathway. Conditioned medium-stimulated mode was used to screen for chemicals inhibiting Shh signaling. The cytotoxicity of the compounds was tested in parallel by measuring the cell viability using CellTiter-Fluor assay system (Promega, Madison, WI) in the same wells.
# Tox21 Assay Protocol Summary:
# 3T3 Gli1-Luc cells were dispensed at 2,000 per well in 5uL of culture medium into white solid bottom 1536-well plates (Greiner Bio-One, Monroe, NC) using a Multidrop Combi (Thermo Scientific, Waltham, MA) dispenser. The assay plates were incubated at 37 C and 5% CO2 for 4hr, and then 23nL of compounds dissolved in DMSO and positive control were transferred using a Pintool station (Wako, San Diego, CA). The compound transfer was followed by the addition of 1ul conditioned medium or assay buffer using two separate tips of Flying Reagent Dispenser (FRD, Aurora Discovery, San Diego, CA). The assay plates were incubated at 37C and 5% CO2 for 24hr. For viability read, after 23hr of compound treatment, 1uL of CellTiter-Fluor reagent (Promega Corporation, Madison, WI) was added to each well of the assay plates using Flying Reagent Dispenser (FRD, Aurora Discovery, San Diego, CA) and incubated the assay plates at 37C for 1hr. The fluorescence signal was quantified using a ViewLux plate reader (Perkin Elmer, Shelton, CT).
# Potency is read from the fitted curve at half-maximal effect.
row,Structure (SMILES),Potency
1,CCCCOC(=O)CCCCC(=O)OCCCC,inactive
2,CC(=O)OCCC1CCCCC1,inactive
3,O=C(O)c1ccc(O)cc1O,inactive
4,CCC1CCC(CCC(=O)O)C1 (stereo not given),inactive
5,CC12CC3CC(C)(C1)CC(N)(C3)C2,inactive
6,CCCCCCC(O)CCCCCCCCCCC(=O)OC (stereo not given),inactive
7,N[C@@H](Cc1cc(I)c(O)c(I)c1)C(=O)O,inactive
8,CC(C)(C(=O)c1cccnc1)c1cccnc1,inactive
9,CN1CCCN(C(c2ccccc2)c2ccc(Cl)cc2)CC1 (stereo not given),13.3 µM (active)
10,CCCCCCCC/C=C\CCCCCCCC(=O)OCCO,inactive
11,CC1CCCC(=O)C1=O (stereo not given),inactive
12,CC(C)c1ccc(C(=O)N=C(N)N)cc1S(C)(=O)=O,inactive
13,COc1cc(S(=O)(=O)Nc2ccccc2)c(OC)cc1N,inactive
14,CCc1ccc(C)cc1,inactive
15,COC(C)(C)OC,inactive
16,CSSc1ccoc1C,inactive
17,COc1cc(NS(=O)(=O)c2ccc(N)cc2)nc(C)n1,inactive
18,O=C(O)CCC(=O)OC[C@@H](NC(=O)C(Cl)Cl)[C@H](O)c1ccc([N+](=O)[O-])cc1,inactive
19,CC(C)(C)C1(CCc2ccc(Cl)cc2)CO1 (stereo not given),inactive
20,CC(=O)C(C)=O,inactive

row,Structure (SMILES),Potency
1,O=NN(CCCl)C(=O)NCCCl,inactive
2,COc1ccc(CCN(C)CCCN2CCc3cc(OC)c(OC)cc3CC2=O)cc1OC,inactive
3,CC(C)COC(=O)c1ccc(O)cc1,inactive
4,O=C1NC(=O)c2cccc3cccc1c23,inactive
5,Oc1cccc2[nH]ccc12,inactive
6,O=P(O)(O)Oc1ccccc1,inactive
7,O=C(O)c1cc(Cl)cc(Cl)c1O,inactive
8,O=[N+]([O-])c1ccc2ncccc2c1,inactive
9,CC(=O)NCCO,inactive
10,O=C1CC[C@@H](C(=O)O)N1,inactive
11,Nc1ccc(S(=O)(=O)NCc2ccccc2)cc1,inactive
12,O=C(O)CN1C(=O)c2cccc3cccc(c23)C1=O,inactive
13,O=C(CCS)OCC(COC(=O)CCS)(COC(=O)CCS)COC(=O)CCS,inactive
14,CCN(CC)CCOc1ccccc1C(=O)CCc1ccccc1,inactive
15,COC1CCC=CO1 (stereo not given),inactive
16,CC(C)(C)NCC(O)COc1cccc2c1C[C@H](O)[C@H](O)C2 (stereo not given in full),inactive
17,CNS(=O)(=O)c1cc(C(=O)N2CCC(CCN3C4CCC3CC(n3c(C)nc5ccccc53)C4)(c3cccc(F)c3)CC2)c(Cl)cc1F (stereo not given),inactive
18,COc1cc(NC(C)CCCN)c2ncccc2c1 (stereo not given),inactive
19,C=CCOC(=O)COCCC(C)C,inactive
20,C/C(C=O)=C\c1ccccc1,inactive
